Measurements published in PubChem BioAssay AID504447 (The Scripps Research Institute Molecular Screening Center, 2011).
Potency and affinity values are given separately. Activity calls are given as the source filed them. Where a call stands in place of a potency, no number is given. The rule behind the calls is not given here.

The compounds below were run against Peroxisome proliferator-activated receptor gamma (Homo sapiens) (UniProt P37231) (assay: PPARg transcriptional activation, reporter cells – cell-based, luminescence, assay provider, dose response (AID 504447)). Conditions: luciferase luminescence, partial agonism; series mostly up to 5 µM.
Peroxisome proliferator-activated receptor gamma (Homo sapiens), sequence (P37231 whole entry, looked up): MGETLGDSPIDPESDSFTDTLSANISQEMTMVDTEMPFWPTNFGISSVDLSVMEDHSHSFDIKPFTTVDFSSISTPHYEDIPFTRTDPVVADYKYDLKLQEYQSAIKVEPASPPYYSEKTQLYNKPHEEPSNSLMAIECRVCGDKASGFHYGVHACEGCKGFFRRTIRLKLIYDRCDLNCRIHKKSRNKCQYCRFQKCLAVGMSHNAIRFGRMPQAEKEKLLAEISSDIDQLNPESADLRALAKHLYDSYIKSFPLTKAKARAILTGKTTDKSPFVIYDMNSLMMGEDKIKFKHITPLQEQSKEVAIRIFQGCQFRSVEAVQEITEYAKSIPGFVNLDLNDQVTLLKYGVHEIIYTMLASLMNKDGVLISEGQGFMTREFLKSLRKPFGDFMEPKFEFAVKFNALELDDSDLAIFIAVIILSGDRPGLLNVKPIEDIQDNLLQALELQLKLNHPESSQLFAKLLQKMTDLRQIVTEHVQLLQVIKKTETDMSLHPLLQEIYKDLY
For `Cc1c(-n2cc(C(=O)c3cc(F)ccc3O)cc(C#N)c2=O)c(=O)n(-c2ccccc2)n1C`, the outcome was “inactive”.
In the case of `CCOc1cc(N2CCOCC2)c(OCC)cc1NC(=O)c1ccc2ccccc2n1`, the outcome is reported as “inactive”.
`Cc1cc(N2C(=O)C(O)=C(C(=O)c3cccs3)C2c2cccc(Br)c2)no1` (stereo not drawn) was tested, and the outcome was “inactive”.
For `S=C(NCCc1ccccc1)N1CCn2cccc2C1c1ccncc1` (stereo not drawn), the outcome was “inactive”.
In the case of `CN(CCNC(=O)C1CCCN(c2ncnc3c2nc2n3CCCCC2)C1)Cc1ccccc1` (stereo not drawn), the outcome is reported as “inactive”.
`Cc1cc(C)c2nc(N3C(=O)C(O)=C(C(=O)c4ccco4)C3c3ccc(O)cc3)sc2c1` (stereo not drawn) was tested, and the outcome was “inactive”.
For `COc1cc(C2/C(=C(/O)c3ccc(F)cc3)C(=O)C(=O)N2CCCC(=O)O)ccc1O` (stereo not drawn), the outcome was “inactive”.
In the case of `Cc1ccc(-c2nnc(Nc3ccc(O)cc3)c3ccccc23)cc1S(=O)(=O)NCCO`, the outcome is reported as “inactive”.
`Cc1ccc2nc(N3C(=O)C(O)=C(C(=O)c4ccco4)C3c3ccc(O)cc3)sc2c1` (stereo not drawn) was tested, and the outcome was “inactive”.
With `O=C(c1nc2ccccn2c1CN1CCCC(O)C1)N1CCN(C2CCCCC2)CC1` (stereo not drawn) the outcome was “inactive”.
For `O=C(Nc1c(C(=O)Nc2ccc3c(c2)OCCO3)cnn1-c1ccccc1Cl)c1ccco1`, the outcome was “inactive”.
With `COc1ccc(C=NNS(=O)(=O)c2ccc(F)cc2)cc1COc1cc(F)ccc1[N+](=O)[O-]` the outcome was “inactive”.
For `CC(C)OC(=O)CCN1C(=O)/C(=C/c2ccccc2)SC1=S`, the outcome was “inactive”.
For `O=C(CNC(=O)c1nc[nH]c1C(=O)N1CCc2ccccc2C1)OCc1ccccc1`, the outcome was “inactive”.
For `Cc1ccc2[nH]c(=O)c(CN(Cc3cccs3)Cc3nnnn3CC3CCCO3)cc2c1` (stereo not drawn), the outcome was “inactive”.
`Cc1ccc2cc(CN(Cc3ccccc3)Cc3nnnn3C3CCCC3)c(=O)[nH]c2c1` was tested, and the outcome was “inactive”.
With `COc1ccc(O)c(C(=O)c2cc(C#N)c(=O)n(-c3ccc(Cl)cc3)c2)c1` the outcome was “inactive”.
In the case of `O=C(O)COc1ccccc1/C=C1\SC(=S)N(NC(=O)c2ccccc2O)C1=O`, the outcome is reported as “inactive”.
In the case of `COc1ccccc1NC(=O)C(=O)c1cn(CC(=O)N2CCOCC2)c2ccccc12`, the outcome is reported as “inactive”.
With `Cc1ccccc1NC(=O)CC1C(=O)Nc2ccccc2N1CC(=O)N(C)C1CCS(=O)(=O)C1` (stereo not drawn) the outcome was “inactive”.
With `CCOc1ccc(CN2CCN(Cc3cccc4nonc34)CC2CCO)cc1` (stereo not drawn) the outcome was “inactive”.
With `O=C(CSc1nc(=O)n(CCCN2CCOCC2)c2c1CCC2)Nc1cccc(F)c1` the outcome was “inactive”.
In the case of `O=C(COc1coc(CN2CCc3ccccc3C2)cc1=O)Nc1ccc(F)cc1F`, the outcome is reported as “inactive”.
